The campaign covered roughly 5,500 compounds. About 2,000 (36%) were called active. About 18% were inconclusive and are not listed. Cut-off read from the data, not from the text of the source: active = normalized growth mostly below about 0.91 (no sharp cut-off); inconclusive = no clear call, values can overlap the other calls; inactive = mostly above about 0.92. The list shows a part of the results.
Assay: chemical genetic growth profiling, strain panel (AID 1159580);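 note: tested at 20 µM; growth read once vehicle control cultures reached saturation at 30 °C; 1 = growth at the plate median or of vehicle wells; lower values mean less growth of the strain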
Conditions: growth OD

Measured: normalized growth

Cc1c(C(=O)O)cc(-c2ccccc2)n1-c1ccccc1
active: S. cerevisiae deletion strains, locus YHR030C, strain SLT2, stronger effect = lower value 0.613 | S. cerevisiae deletion strains, locus YLR039C, strain RIC1, stronger effect = lower value 0.674 | S. cerevisiae deletion strains, locus YLR085C, strain ARP6, stronger effect = lower value 0.654 | S. cerevisiae deletion strains, locus YLR262C, strain YPT6, stronger effect = lower value 0.66 | S. cerevisiae deletion strains, locus YMR307W, strain GAS1, stronger effect = lower value 0.467 | S. cerevisiae deletion strains, locus YPR135W, strain CTF4, stronger effect = lower value 0.64
inactive: S. cerevisiae deletion strains, locus YAL013W, strain DEP1, stronger effect = lower value 0.988 | S. cerevisiae deletion strains, locus YBR229C, strain ROT2, stronger effect = lower value 1.01 | S. cerevisiae deletion strains, locus YDL101C, strain DUN1, stronger effect = lower value 1 | S. cerevisiae deletion strains, locus YDR150W, strain NUM1, stronger effect = lower value 0.892 | S. cerevisiae deletion strains, locus YEL061C, strain CIN8, stronger effect = lower value 0.941 | S. cerevisiae deletion strains, locus YGR078C, strain PAC10, stronger effect = lower value 0.999 | S. cerevisiae deletion strains, locus YHR087W, strain rtc3, stronger effect = lower value 0.985 | S. cerevisiae deletion strains, locus YJL187C, strain SWE1, stronger effect = lower value 0.988 | S. cerevisiae deletion strains, locus YJR043C, strain POL32, stronger effect = lower value 0.999 | S. cerevisiae deletion strains, locus YJR075W, strain HOC1, stronger effect = lower value 0.959 | S. cerevisiae deletion strains, locus YKL190W, strain CNB1, stronger effect = lower value 0.975 | S. cerevisiae deletion strains, locus YLR058C, strain SHM2 (second series), stronger effect = lower value 1.01 | S. cerevisiae deletion strains, locus YML094W, strain GIM5, stronger effect = lower value 0.945 | S. cerevisiae deletion strains, locus YMR219W, strain ESC1, stronger effect = lower value 0.998 | S. cerevisiae deletion strains, locus YMR263W, strain SAP30, stronger effect = lower value 0.981 | S. cerevisiae deletion strains, locus YNL153C, strain GIM3, stronger effect = lower value 0.952 | S. cerevisiae deletion strains, locus YNL298W, strain CLA4 (second series), stronger effect = lower value 0.869 | S. cerevisiae deletion strains, locus YNL322C, strain KRE1, stronger effect = lower value 1 | S. cerevisiae deletion strains, locus YNR030W, strain Alg12, stronger effect = lower value 0.923 | S. cerevisiae deletion strains, locus YOL006C, strain TOP1, stronger effect = lower value 0.85 | S. cerevisiae deletion strains, locus YPL055C, strain LGE1, stronger effect = lower value 0.865 | S. cerevisiae deletion strains, locus YPL241C, strain CIN2, stronger effect = lower value 0.907 | S. cerevisiae strains, strain wild type, stronger effect = lower value 0.987

— PubChem BioAssay AID1159580 (chemical genetic matrix, 2015)
